# High-throughput results from PubChem.
# Only some compounds are listed: those with a hit (about 6.7% of all), similar ones and a draw of the others.
# C diff HTS – C. difficile growth inhibition | Clostridium difficile clinical isolate growth, OD600, 24 h; stronger effect = lower value | growth activity, negative = inhibition, % at 16 µg/mL (by protocol) | 86,000 tested, 0.25% active;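 active = mean growth activity at or below -80% and every replicate also at or below -80%; inconclusive = mean at or below -80% but some replicate above -80%; inactive = mean growth activity above -80%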;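 note: 0% = DMSO wells and -100% = levofloxacin 16 µg/mL wells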
# Pf Dd2 growth – P. falciparum Dd2 growth inhibition. activity change, % at 10 µM. 94,000 tested, 2.3% active. SYBR Green, 72 h; stronger effect = lower value; in the data active = activity change below about -80%; inconclusive = no clear call, values can overlap the other calls
# T cruzi growth-1 – T. cruzi proliferation inhibition; T. cruzi beta-gal in NIH3T3, GalScreen luminescence, 90 h; inhibition, % at 8.34 µM; 77,000 tested, 5.9% active;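 active = mean inhibition above about 93%, with at least 55% of replicates each passing it, limit read from the data, passing the limit was not always enough; inconclusive = only one of those two conditions holds; inactive = neither condition holds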
# T cruzi growth-2 – blocks T. cruzi growth in NIH3T3 host cells; AID 651739; inhibition, % at 8.35 µM; T. cruzi beta-gal in NIH3T3, GalScreen luminescence, 90 h; 5,600 tested, 72% active; shares compounds with T cruzi growth-1;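 active = mean replicate inhibition above about 95% and at least 55% of replicates individually reaching it, limit read from the data; inconclusive = only one of the two criteria is met; inactive = neither criterion is met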
# T cruzi growth-3 – blocks T. cruzi growth in NIH3T3 host cells; shares compounds with T cruzi growth-1; T. cruzi beta-gal in NIH3T3, GalScreen luminescence, 90 h; inhibition, % at 2.09 µM; AID 651740; 5,600 tested, 21% active;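 active = mean inhibition above about 95%, with at least 55% of replicates also reaching it, limit read from the data; inconclusive = meets just one of the two conditions; inactive = meets neither condition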;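 note: plate controls were neutral control median for no effect and positive control median for full effect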
# NIH3T3 tox – NIH/3T3 (mouse) viability loss; AID 651742; NIH/3T3 viability, CellTiter-Glo ATP luminescence, 90 h; 5,600 tested, 14% active; cytotoxicity (signal decrease), % at 8.35 µM; shares compounds with T cruzi growth-1;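 active = mean signal decrease across replicates above about 35% based on untreated-well scatter, with enough replicates individually passing, limit read from the data; inconclusive = no rule stated though some were filed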;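 note: 0% = median of neutral control wells and 100% = median of positive control wells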
# 3T3 cytotox 2 – kills mouse NIH/3T3 fibroblasts. 5,600 tested, 56% active. AID 651744. inhibition, % at 24.9 µM. NIH/3T3 viability, CellTiter-Glo ATP luminescence, 90 h. shares compounds with T cruzi growth-1;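 active = mean loss of cell viability signal at or above a set limit, and enough replicates individually reaching it; inconclusive = meets only the mean limit or only the replicate share; inactive = meets neither condition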;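 note: 0% = median of neutral control wells and 100% = median of positive control wells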
# * = called active by the depositor; ? = inconclusive; nt = not tested or not shown; ! = not active in a repeat.
SMILES,C diff HTS,Pf Dd2 growth,T cruzi growth-1,T cruzi growth-2,T cruzi growth-3,NIH3T3 tox,3T3 cytotox 2
CC(C)NC(=O)Nc1ccc2c(c1)C(=O)N([C@@H](C)CO)C[C@H](C)[C@H](CN(C)C(=O)Nc1ccccc1)OCCCC[C@H](C)O2,-3,-21,100*,80,50,13,-4
CC(=O)N(C)C[C@H]1Oc2cc(-c3ccc(F)cc3)ccc2S(=O)(=O)N([C@H](C)CO)C[C@@H]1C,-1,-8,42,nt,nt,nt,nt
COc1ccccc1-c1ccc(C2[C@@H]3CN(Cc4nccs4)C[C@H]2N3)cc1 (stereo not given in full),15,-53,nt,nt,nt,nt,nt
O=S(=O)(c1ccccc1)N1C[C@H]2[C@@H](c3ccccc31)[C@H](CO)N2Cc1ccc2c(c1)OCO2,-9,-12,?,93,42,-5,3
Cc1ccc(CN(C)C[C@H]2OCc3cn(nn3)CCCC(=O)N([C@@H](C)CO)C[C@@H]2C)cc1,nt,17,14,nt,nt,nt,nt
Cc1ccc(S(=O)(=O)N[C@@H]2CC[C@@H](CCNC(=O)Cc3ccccn3)O[C@H]2CO)cc1,-2,2,?,26,18,-3,-21
O=C(c1cccc(F)c1)N1CCCCN2[C@H](C1)[C@H](c1ccc(/C=C/c3ccccc3)cc1)[C@@H]2CO,9,23,110*,?,13,7,103*
C[C@H]1CN([C@@H](C)CO)C(=O)c2cc(NS(C)(=O)=O)ccc2O[C@@H]1CN(C)S(=O)(=O)c1cccs1,nt,34,69,nt,nt,nt,nt
COc1ccccc1NC(=O)N[C@H]1CC[C@@H](CCn2cc(-c3ccccc3OC)nn2)O[C@@H]1CO,-5,-22,137*,47,40,-2,23
C[C@H]1CN([C@@H](C)CO)C(=O)c2cc(C#CCN(C)C)cnc2O[C@@H]1CN(C)Cc1ccc(-c2ccccc2)cc1,-4,nt,108*,107*,76,19,103*
COc1ccc(NC(=O)Nc2ccc3c(c2)C(=O)N([C@@H](C)CO)C[C@@H](C)[C@H](CN(C)C(=O)C2CCCCC2)OCCCC[C@H](C)O3)cc1,-6,-33,65,nt,nt,nt,nt
C[C@@H]1CN([C@@H](C)CO)S(=O)(=O)c2ccc(C3=CCCCC3)cc2O[C@@H]1CN(C)C,nt,17,-24,nt,nt,nt,nt
COc1cccc(C#Cc2cnc3c(c2)C(=O)N([C@@H](C)CO)C[C@H](C)[C@@H](CN(C)C(=O)C2CCCCC2)O3)c1,24,-86*,117*,107*,63,-11,29
C[C@H]1CN([C@@H](C)CO)C(=O)CCCn2cc(nn2)CO[C@@H]1CN(C)C(=O)Cc1ccccc1,1,9,131*!,17,34,10,3
O=C(C[C@H]1CC[C@@H](NC(=O)C2CC2)[C@@H](CO)O1)NCc1ccncc1,-1,20,26,nt,nt,nt,nt
CC(C)NC(=O)Nc1ccc2c(c1)C(=O)N([C@H](C)CO)C[C@@H](C)[C@H](CN(C)CC1CCCCC1)OCCCC[C@H](C)O2,nt,-18,68,nt,nt,nt,nt
C[C@H]1CN([C@@H](C)CO)S(=O)(=O)c2ccc(C#Cc3ccccc3)cc2O[C@@H]1CN(C)S(=O)(=O)c1cn(C)cn1,-9,-87*,?,112*,54,41*,36*
C[C@@H]1CN([C@H](C)CO)C(=O)c2cc(NS(=O)(=O)c3cccs3)ccc2O[C@@H](C)CCCCO[C@@H]1CN(C)Cc1ccc(Cl)c(Cl)c1,3,-38,?,91,111*,100*,91*
C[C@H]1CCCCO[C@H](CN(C)C(=O)CCCN(C)C)[C@@H](C)CN([C@@H](C)CO)C(=O)c2cc(NC(=O)Nc3ccc(C(F)(F)F)cc3)ccc2O1,nt,-38,35,nt,nt,nt,nt
COc1cccc(C#Cc2ccc([C@@H]3[C@@H](C#N)N(C(=O)C4CCC4)[C@H]3CO)cc2)c1,15,-50,91,nt,nt,nt,nt
O=C(C[C@@H]1C[C@@H]2c3cc(NC(=O)Cc4ccncc4)ccc3O[C@@H]2[C@@H](CO)O1)NCc1ccccc1,nt,-9,0,nt,nt,nt,nt
CN1c2ccc(-c3ccc(C#N)cc3)cc2[C@@H]2[C@@H](CCN2C(=O)CC2CC2)[C@@H]1CO,6,6,?,100*,?,47*,80*
C[C@@H]1CN([C@@H](C)CO)S(=O)(=O)c2ccc(C#CC3CCCC3)cc2O[C@@H]1CN(C)Cc1cccnc1,6,-65,103*,101*,?,60*,106*
C[C@@H]1CN([C@@H](C)CO)S(=O)(=O)c2ccc(C#Cc3ccccc3)cc2O[C@H]1CN(C)S(=O)(=O)c1cn(C)cn1,-8,-75,72,nt,nt,nt,nt
C[C@H](O)C#Cc1ccc2c(c1)O[C@@H](CN(C)C(=O)Nc1ccccc1)[C@@H](C)CN([C@H](C)CO)S2(=O)=O,5,-37,64,nt,nt,nt,nt
SMILES,C diff HTS,Pf Dd2 growth,T cruzi growth-1,T cruzi growth-2,T cruzi growth-3,NIH3T3 tox,3T3 cytotox 2
C[C@H]1CN([C@@H](C)CO)S(=O)(=O)c2ccc(-c3cccc(F)c3)cc2O[C@@H]1CN(C)S(C)(=O)=O,nt,15,-47,nt,nt,nt,nt
O=C(C[C@H]1CC[C@@H]2[C@H](COC[C@@H](O)CN2S(=O)(=O)c2cccc(Cl)c2)O1)Nc1ccc(-c2ccccc2)cc1,6,-39,103*,89,108*,52*,105*
CC(=O)NC[C@@H]1[C@H](c2ccc(C3=CCCC3)cc2)[C@H](CO)N1C(=O)NC(C)C,-3,-9,2,nt,nt,nt,nt
C[C@@H]1CN([C@H](C)CO)C(=O)c2cccc(NS(=O)(=O)c3ccccc3)c2O[C@@H]1CN(C)S(C)(=O)=O,-1,4,0,nt,nt,nt,nt
CC=Cc1ccc2n(c1=O)C[C@@H]1[C@@H](CO)[C@H](C(=O)NCC(F)(F)F)[C@H]2N1C(=O)CC (mixture of isomers),0,3,64,nt,nt,nt,nt
CO[C@H]1CC[C@H]2CCN(C)C(=O)[C@H](C)[C@@H](OC)CN(C)C(=O)c3cccc(C#N)c3OC[C@@H]1O2,nt,19,-21,nt,nt,nt,nt
O=C(C[C@H]1C[C@H]2c3cc(NC(=O)C4CCC4)ccc3O[C@H]2[C@H](CO)O1)NCc1ccc2c(c1)OCO2,0,-3,-21,nt,nt,nt,nt
COc1ccc(S(=O)(=O)N(C)C[C@@H]2OCCCC[C@H](C)Oc3ccc(NS(=O)(=O)c4ccccc4)cc3C(=O)N([C@H](C)CO)C[C@@H]2C)cc1,-14,nt,67,nt,nt,nt,nt
C[C@@H](O)C#Cc1ccc([C@H]2[C@@H](CO)N3CCCCN(C(=O)c4cccc(F)c4)C[C@@H]23)cc1,-2,35,100*,88,60,2,22
C[C@@H]1CCCCO[C@H](CN(C)C(=O)NC2CCCCC2)[C@H](C)CN([C@@H](C)CO)C(=O)c2cc(NS(=O)(=O)c3ccccc3)ccc2O1,-2,-50,102*,104*,43,-3,-6
C[C@@H]1CN([C@@H](C)CO)C(=O)Cc2cc(NC(=O)CCCCCC(=O)Nc3ccccc3N)ccc2O[C@H]1CN(C)Cc1ccncc1,-5,-12,33,nt,nt,nt,nt
